Some test systems named below: DU-145 prostate; K-562 leukemia; MALME-3M melanoma; MDA-MB-231 breast; RXF 393 renal; SF-268 CNS; SF-295 CNS; SF-539 CNS; UACC-257 melanoma; M14 melanoma.
Holding throughout (experiment): NCI-60 one-dose screen, 48 h (100 = growth as untreated, 0 = no growth, -100 = all killed)
Details in all cases: 10 µM unless noted

About 83,000 compounds went through this panel and 20% of them were active in at least one assay; those are over-represented in the sample as a whole.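 Plates (96-well) were seeded with cells, treated with compound at one concentration, and incubated for 48 hours before percent growth was determined.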 A number with no mark means an inactive call. Active and inactive are the calls of the source. Rule for the calls: active = growth percent below 10; inactive = the rest.

Take `O=C(CN1C(=O)CCC1=O)Nc1ncc(Cc2ccc(F)cc2)s1`: the growth with DU-145 prostate is 106%; in the assay on K-562 leukemia, 98.5%; with MALME-3M melanoma, 99.8%; with MDA-MB-231 breast, 97.4%; in the assay on RXF 393 renal, 109%; in the assay on SF-268 CNS it was 91.2%. Moreover, the growth in the assay with SF-295 CNS is 99.3%; in the assay with SF-539 CNS, 98.7%; in the assay with UACC-257 melanoma, 98.5%; in the assay with M14 melanoma it was 103%.
On to `C#CCOc1cccc(Nc2ncnc3ccc(NC(=O)CCl)cc23)c1`, for which the growth in the assay on DU-145 prostate is -1.66% (active); in the assay on K-562 leukemia it was -13.1% (active); with MALME-3M melanoma, -76.3% (active); in the assay with MDA-MB-231 breast it was -37.8% (active); in the assay on RXF 393 renal, -77.1% (active); with SF-268 CNS, -8.71% (active). Besides, the growth with SF-295 CNS was -67.7% (active); in the assay with SF-539 CNS, -86.6% (active); in the assay on UACC-257 melanoma, -67.1% (active); with M14 melanoma it was -47.8% (active).
Consider `CCCCCC(=O)OCC(=O)O[C@@H]1C[C@]2(C(C)C)O[C@@]1(C)[C@@H]1CC[C@@H](C)[C@H]1[C@@H]2OC(=O)/C=C/c1ccccc1`, for which the growth with DU-145 prostate is 73.4%; in the assay on K-562 leukemia it was 42.3%; in the assay with MALME-3M melanoma, 49.8%; in the assay on MDA-MB-231 breast, 83.6%; in the assay with RXF 393 renal, -2.83% (active); in the assay on SF-268 CNS, 54.4%. Besides, the growth with SF-295 CNS was 90.2%; in the assay on SF-539 CNS it was 92.3%; with UACC-257 melanoma, 87.2%; in the assay on M14 melanoma it was 69.1%.
As for `N#Cc1c(NC(=O)c2ccccc2)sc2c1CCC(=O)C2`, the growth was 40.7% with DU-145 prostate; 4.06% (active) in the assay on K-562 leukemia; -12.9% (active) in the assay on MALME-3M melanoma; -11.3% (active) in the assay with MDA-MB-231 breast; -1.37% (active) with RXF 393 renal; 16% in the assay with SF-268 CNS. Further, the growth with SF-295 CNS was 21.7%; in the assay with SF-539 CNS, -28.4% (active); in the assay with UACC-257 melanoma, 2.08% (active); in the assay with M14 melanoma, 14%.
In the case of `O=S(=O)(NCCCNc1nccc(-c2c(-c3ccc(F)c(O)c3)nc3occn23)n1)c1ccccc1`, the growth in the assay with DU-145 prostate is 90.5%; in the assay with K-562 leukemia, 56.8%; in the assay on MALME-3M melanoma, -0.289% (active); in the assay on MDA-MB-231 breast, 57.7%; in the assay on RXF 393 renal, 70.9%; in the assay with SF-268 CNS it was 97.3%. The growth is 104% with SF-295 CNS, 105% with SF-539 CNS, 29.1% in the assay with UACC-257 melanoma and 17.2% in the assay on M14 melanoma.
Turning to `COCCn1c(-c2csc(-c3cn(C)c4ccc(OC)cc34)n2)cc2cccnc21`, the growth is 62.7% in the assay on DU-145 prostate; -25.5% (active) in the assay with K-562 leukemia; 106% in the assay with MALME-3M melanoma; 43.6% with MDA-MB-231 breast; 52.3% with RXF 393 renal; 64.1% with SF-268 CNS. For the same compound, the growth in the assay with SF-295 CNS is 58.9%; with SF-539 CNS, 58.9%; in the assay with UACC-257 melanoma it was 54.5%; with M14 melanoma it was 44.2%.
Turning to `COc1ccc(C(=O)Nc2ncc(Cc3cccc(Cl)c3)s2)cc1OC`, the growth is 30.5% with DU-145 prostate; 11.6% in the assay with K-562 leukemia; 47.6% in the assay on MALME-3M melanoma; 39.1% in the assay on MDA-MB-231 breast; -7.25% (active) in the assay with RXF 393 renal; 50.8% in the assay with SF-268 CNS. For the same compound, the growth with SF-295 CNS was 6.3% (active); in the assay on SF-539 CNS, -12.3% (active); with UACC-257 melanoma, 23.1%; with M14 melanoma it was 8.45% (active).
With `N#Cc1c(-c2cccs2)cc(-c2cccnc2)[nH]c1=O`, the growth in the assay on DU-145 prostate was 109%; in the assay on K-562 leukemia, 98.2%; in the assay on MALME-3M melanoma, 104%; in the assay with MDA-MB-231 breast, 105%; in the assay on RXF 393 renal it was 101%; with SF-268 CNS, 100%. The growth was 101% with SF-295 CNS, 95.5% in the assay with SF-539 CNS, 97.1% with UACC-257 melanoma and 106% with M14 melanoma.
For the compound `O=C(CSc1nc(-c2ccccc2)[nH]c1S(=O)(=O)c1ccccc1)NC1CC1`, the growth was 112% in the assay on DU-145 prostate; 87.4% in the assay on K-562 leukemia; 103% with MALME-3M melanoma; 90.1% with MDA-MB-231 breast; 4.36% (active) with RXF 393 renal; 102% in the assay with SF-268 CNS. In addition, the growth in the assay on SF-295 CNS is 36.3%; in the assay with SF-539 CNS, 103%; in the assay with UACC-257 melanoma it was 87.4%; with M14 melanoma, 96.4%.
For `C=C(C)[C@@H]1CC[C@]2(C)[C@H](CC=C3[C@@H]4[C@H](C)[C@@H](C)CC[C@]4(CO)CC[C@]32C)[C@@]1(C)CCCN`, the growth in the assay with DU-145 prostate is 28.4%; with K-562 leukemia, 1.75% (active); in the assay with MALME-3M melanoma, -79.1% (active); with MDA-MB-231 breast, 3.87% (active); with RXF 393 renal, 21.7%; in the assay on SF-268 CNS, 59%. For the same compound, the growth in the assay on SF-295 CNS was 77.2%; with SF-539 CNS it was 13%; in the assay on UACC-257 melanoma, -56.7% (active); with M14 melanoma it was -46.2% (active).
In the case of `O=C(Nc1ccc(-c2nc(N3CCOCC3)c3cccn3n2)cc1)Nc1cccnc1`, the growth was 5.28% (active) with DU-145 prostate; 15.2% with K-562 leukemia; -29.9% (active) in the assay on MALME-3M melanoma; -0.801% (active) in the assay on MDA-MB-231 breast; -30.5% (active) in the assay with RXF 393 renal; 11.9% with SF-268 CNS. In addition, the growth in the assay on SF-295 CNS is -36.4% (active); in the assay on SF-539 CNS, -39.8% (active); in the assay on UACC-257 melanoma it was -11.7% (active); in the assay on M14 melanoma, -0.739% (active).
Consider `COc1ccc2c3c([nH]c2c1)C(=O)c1nc(C)ccc1C3=O`, for which the growth was -73.2% (active) with DU-145 prostate; 40.7% in the assay on K-562 leukemia; -61.8% (active) in the assay on MALME-3M melanoma; 49.8% in the assay on MDA-MB-231 breast; 69.9% with RXF 393 renal; 69.5% in the assay with SF-268 CNS. In addition, the growth is 45.8% in the assay with SF-295 CNS, 54.8% in the assay with SF-539 CNS, 32.7% in the assay with UACC-257 melanoma and 19% with M14 melanoma.
As for `CCN1CCN(Cc2cn(CC(=O)Nc3ccc4c(ccn4Cc4ccccc4)c3)nn2)CC1`, the growth with DU-145 prostate was 105%; with K-562 leukemia it was 94.8%; in the assay on MALME-3M melanoma it was 99.5%; in the assay with MDA-MB-231 breast it was 91.5%; with RXF 393 renal, 111%; in the assay on SF-268 CNS, 95.9%. Further, the growth in the assay with SF-295 CNS is 105%; in the assay with SF-539 CNS, 102%; in the assay with UACC-257 melanoma, 103%; with M14 melanoma, 98.7%.

Source of the values: PubChem BioAssay (NCI).
